Source: PubChem BioAssay (NCATS)
Records with an inconclusive call do not appear. Active and inactive are the calls of the source. Calls follow the shape of the dose curve; as a rule, active = well fitted inhibition curve with a large enough effect; inconclusive = small, poorly fitted or top-dose-only effect; inactive = flat fitted curve, though single readings scatter.

Columns and labels:
Assay in all cases: qHTS profiling for inhibitors of Plasmodium falciparum proliferation (AID 504749); also: nearly all actives have a fitted effect of over 60% in size
Conditions in all cases: P. falciparum in erythrocytes, SYBR Green DNA, 72 h; series mostly up to 28.7 µM
CP250 = tested on: CP250
Method in brief: (§1)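 SYBR Green fluorescence (ex 485 nm, em 535 nm) reports parasite DNA after 72 h compound exposure of infected red cells at 0.3% parasitemia, 2.5% hematocrit; signal normalized to 0.29 uM artemisinin and vehicle wells.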

CP252 = tested on: CP252
Method in brief: as §1

CP256 = tested on: CP256
Method in brief: as §1

CP260 = tested on: CP260
Method in brief: as §1

CP262 = tested on: CP262
Method in brief: as §1

CP265 = tested on: CP265
Method in brief: as §1

CP266 = tested on: CP266
Method in brief: as §1

CP268 = tested on: CP268
Method in brief: as §1

CP269 = tested on: CP269
Method in brief: as §1

CP286 = tested on: CP286
Method in brief: as §1

CP291 = tested on: CP291
Method in brief: as §1

CP297 = tested on: CP297
Method in brief: as §1

CP305 = tested on: CP305
Method in brief: as §1

CP315 = tested on: CP315
Method in brief: as §1

CP325 = tested on: CP325
Method in brief: as §1

CP329 = tested on: CP329
Method in brief: as §1

CP335 = tested on: CP335
Method in brief: as §1

DFO2036 = tested on: DFO2036
Method in brief: as §1

DIV14 = tested on: DIV14
Method in brief: as §1

DIV17 = tested on: DIV17
Method in brief: as §1

Measured: Potency

CC(=O)SC[C@@H](Cc1ccccc1)C(=O)NCC(=O)OCc1ccccc1
inactive: all assays above

C=CCNC(N)=S
inactive: all assays above

NC(=O)CC[C@@H](N)C(=O)O
inactive: all assays above

NC(N)=NCCN1CCCCCCC1
inactive: all assays above

COc1ccccc1Oc1c(NS(=O)(=O)c2ccc(C(C)(C)C)cc2)nc(-c2ncccn2)nc1OCCO
inactive: all assays above

CCOC(=O)[C@H](CCc1ccccc1)N[C@@H](C)C(=O)N1CCC[C@H]1C(=O)O
inactive: all assays above

c1ccc2[nH]ccc2c1
inactive: all assays above

CC(=O)Oc1cccc(C)c1
inactive: all assays above

CN1C(C)(C)CCCC1(C)C
inactive: all assays above

CC(C)C[C@@H](N)C(=O)O
inactive: all assays above

Cc1cc(C)nc(NS(=O)(=O)c2ccc(N)cc2)n1
inactive: all assays above

COc1ccc(O)cc1
inactive: all assays above

Nc1ccncc1N
inactive: all assays above

CN(C(=O)c1c(O)c2ccccc2n(C)c1=O)c1ccccc1
inactive: all assays above

Nc1ccc(S(=O)(=O)c2ccc(N)cc2)cc1
inactive: all assays above

Cc1ccc(S(=O)(=O)NC(=O)NC2CCCCCCC2)cc1
inactive: all assays above

Nc1ccc(C(=O)Oc2ccccc2)c(O)c1
not listed: DIV14
inactive: all other assays above

O=c1[nH]cnc2nc[nH]c12
inactive: all assays above

NNc1nnc(NN)c2ccccc12
inactive: all assays above

NS(=O)(=O)c1cc(-c2nn[nH]n2)c(NCc2cccs2)cc1Cl
inactive: all assays above

CNc1c2c(nn1C)CCCC2
not listed: DIV14
inactive: all other assays above

CCS(=O)(=O)CCn1c([N+](=O)[O-])cnc1C
inactive: all assays above

CCCCCCCCCCCCCCCCC(C(=O)O)C(O)(CC(=O)O)C(=O)O (configuration not stated)
inactive: all assays above

O=C(O)c1ccc[n+]([O-])c1
not listed: DIV14
inactive: all other assays above

Cc1ccc(C(C)C)c(O)c1
inactive: all assays above

O=C(O)CCCCC1CCSS1 (configuration not stated)
not listed: DIV14
inactive: all other assays above

O=C(O)c1ccc(OCCCOc2ccc(C(=O)O)cc2)cc1
inactive: all assays above

Cc1cccc(C)c1NC(=O)CC12CCCN1CCC2
inactive: all assays above

O=C(O)Cc1cn(-c2ccccc2)nc1-c1ccc(Cl)cc1
inactive: all assays above

CC(O)CCCCn1c(=O)c2c(ncn2C)n(C)c1=O (configuration not stated)
inactive: all assays above

CCOC(=O)c1cccnc1
inactive: all assays above

CCN(CC)CCOC(=O)C(c1ccccc1)c1ccccc1
inactive: all assays above

O=S1(=O)OC(c2ccc(O)cc2)(c2ccc(O)cc2)c2ccccc21
inactive: all assays above

O=C1c2cccc(O)c2C(=O)c2c(O)cccc21
inactive: all assays above

O=C(NCN1CCOCC1)c1cnccn1
inactive: all assays above

CC(C)CCCC(C)CCCC(C)CCCCC(C)CCCC(C)CCCC(C)C (configuration not stated)
inactive: all assays above

Cn1c(=O)c2c(ncn2CCO)n(C)c1=O
inactive: all assays above

Cc1cccc(Nc2ccccc2C(=O)O)c1C
inactive: all assays above

C[C@@H](N)C(=O)O
inactive: all assays above

O=C(O)Cn1c(C(=O)Nc2nc(-c3ccccc3Cl)cs2)cc2ccccc21
inactive: all assays above

O=C(Cn1ccnc1[N+](=O)[O-])NCc1ccccc1
inactive: all assays above

NC(N)=NS(=O)(=O)c1ccc(N)cc1
inactive: all assays above

NC(=O)NS(=O)(=O)c1ccc(N)cc1
inactive: all assays above

COc1ccc(NS(=O)(=O)c2ccc(N)cc2)nn1
inactive: all assays above

CC(C)c1cc2c(cc1S(=O)(=O)O)[C@@]1(C)CCC[C@@](C)(C(=O)O)[C@@H]1CC2
not listed: CP269
inactive: all other assays above

Cc1c(NC(C)C)c(=O)n(-c2ccccc2)n1C
not listed: CP266
inactive: all other assays above

O=C(OOC(=O)c1ccccc1)c1ccccc1
not listed: CP297
inactive: all other assays above

CCN1CC(CCN2CCOCC2)C(c2ccccc2)(c2ccccc2)C1=O (configuration not stated)
not listed: CP265 | CP297 | CP335 | DIV14
inactive: all other assays above

OC[C@@H](O)[C@@H](O)[C@H](O)[C@H](O)CO
not listed: CP335
inactive: all other assays above

N[C@@H](Cc1ccc(O)cc1)C(=O)O
not listed: CP325
inactive: all other assays above

CCCNC(C)(C)COC(=O)c1ccccc1
not listed: CP335
inactive: all other assays above

NS(=O)(=O)c1ccc(NC(=O)CCC(=O)O)cc1
not listed: CP291
inactive: all other assays above

Cc1c(NC(=O)c2cccnc2)c(=O)n(-c2ccccc2)n1C
not listed: CP315
inactive: all other assays above

Cc1ccsc1C(=CCCN1CCC[C@@H](C(=O)O)C1)c1sccc1C
not listed: CP266 | CP305
inactive: all other assays above

Cn1c([N+](=O)[O-])cnc1COC(N)=O
not listed: CP268 | DIV17
inactive: all other assays above

COC(=O)c1ccc(O)cc1
not listed: CP266 | CP315
inactive: all other assays above

COc1ccccc1OC(=O)Oc1ccccc1OC
not listed: CP297
inactive: all other assays above

CN(C/C=C/C#CC(C)(C)C)Cc1cccc2ccccc12
not listed: CP286
inactive: all other assays above

C[C@@H]1O[C@@H](OC[C@H]2O[C@@H](Oc3c(-c4ccc(O)c(O)c4)oc4cc(O)cc(O)c4c3=O)[C@H](O)[C@@H](O)[C@@H]2O)[C@H](O)[C@H](O)[C@H]1O
not listed: CP266
inactive: all other assays above

COc1ccc(C(=O)NCc2ccc(OCCN(C)C)cc2)cc1OC
not listed: CP291 | DIV17
inactive: all other assays above

O=C(O)CCC(=O)O
not listed: CP335
inactive: all other assays above
